Data on eight compounds can be found in PubChem BioAssay (NCI).

Among the test systems are SK-MEL-2 melanoma; EKVX NSCLC; SN12C renal; UO-31 renal; TK-10 renal; ACHN renal; CAKI-1 renal; A498 renal; CCRF-CEM leukemia; MOLT-4 leukemia; SR leukemia; RPMI-8226 leukemia; OVCAR-8 ovarian; OVCAR-5 ovarian; OVCAR-4 ovarian; SK-OV-3 ovarian; IGROV1 ovarian; OVCAR-3 ovarian; HS 578T breast; NCI/ADR-RES ovarian.
Holding throughout (assay): NCI-60 one-dose screen, 48 h (100 = growth as untreated, 0 = no growth, -100 = all killed)
Common to all, as to settings: 10 µM unless noted

About 83,000 compounds went through this panel and 20% of them were active in at least one assay; those are over-represented in the sample as a whole.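 Compound tested at a single concentration for 48 hours in 96-well plates; a percent growth value below 10 was scored as active.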 A number with no mark means an inactive call. The source made the active and inactive calls.

In the case of `O=C(NC1CC(F)C1)c1cc2cccnc2n1-c1ccc(Cl)c(Cl)c1` (stereo not given), the growth is 105% with SK-MEL-2 melanoma; 98.5% with EKVX NSCLC; 96.4% in the experiment with SN12C renal; 69.7% in the experiment with UO-31 renal; 90.2% in the experiment on TK-10 renal; 95.5% in the experiment on ACHN renal. Also, the growth in the experiment with CAKI-1 renal was 84.4%; with A498 renal, 99%; in the experiment with CCRF-CEM leukemia it was 99.7%; with MOLT-4 leukemia, 98.9%; in the experiment on SR leukemia, 104%; in the experiment with RPMI-8226 leukemia, 95.6%. The growth is 95.4% in the experiment with OVCAR-8 ovarian; 94.8% in the experiment with OVCAR-5 ovarian; 95.4% with OVCAR-4 ovarian; 104% with SK-OV-3 ovarian; 86.7% with IGROV1 ovarian; 102% in the experiment on OVCAR-3 ovarian. Further, the growth with HS 578T breast was 99.2%; in the experiment with NCI/ADR-RES ovarian, 90.1%.
For `Cn1c2c(c3ccc(Cl)c(Cl)c31)C(C#N)C(C)(C)NC2=O` (stereo not given), the growth with SK-MEL-2 melanoma was 45.2%; in the experiment with EKVX NSCLC, 84.9%; in the experiment on SN12C renal it was 93.6%; with UO-31 renal it was 110%; in the experiment with TK-10 renal, 82.3%; in the experiment on ACHN renal, 80.1%. The growth with CAKI-1 renal is 63.4%; in the experiment on A498 renal, -14.9% (active); in the experiment with CCRF-CEM leukemia, 87.9%; in the experiment on MOLT-4 leukemia it was 59.4%; in the experiment on SR leukemia it was 66%; with RPMI-8226 leukemia, 72.1%. The growth in the experiment on OVCAR-8 ovarian was 95.1%; with OVCAR-5 ovarian, 77.7%; in the experiment on OVCAR-4 ovarian, 89.6%; with SK-OV-3 ovarian, 105%; in the experiment with IGROV1 ovarian it was -5.28% (active); in the experiment on OVCAR-3 ovarian it was 71.3%. Also, the growth in the experiment on HS 578T breast is 34.1%; with NCI/ADR-RES ovarian, 81.6%.
For `O=C(N/N=C\c1ccccc1S(=O)(=O)O)N/N=C/c1ccccc1S(=O)(=O)O`, the growth is 99.8% in the experiment with SK-MEL-2 melanoma; 102% in the experiment with EKVX NSCLC; 102% in the experiment on SN12C renal; 92.5% in the experiment on UO-31 renal; 100% in the experiment with TK-10 renal; 98.7% with ACHN renal. Besides, the growth was 88.7% in the experiment on CAKI-1 renal; 101% in the experiment on A498 renal; 102% with CCRF-CEM leukemia; 92.3% with MOLT-4 leukemia; 90.3% in the experiment on SR leukemia; 94.6% with RPMI-8226 leukemia. The growth in the experiment on OVCAR-8 ovarian was 100%; in the experiment with OVCAR-5 ovarian it was 97.1%; in the experiment on OVCAR-4 ovarian, 109%; in the experiment on SK-OV-3 ovarian, 108%; in the experiment with IGROV1 ovarian, 109%; with OVCAR-3 ovarian it was 108%. Moreover, the values for the growth with HS 578T breast and with NCI/ADR-RES ovarian were 93.9% and 103%, respectively.
For the compound `CC[N+]1(CC)CC[N+]2(CCCC(C)CC2)CC1` (stereo not given), the growth was 110% in the experiment on SK-MEL-2 melanoma; 100% in the experiment on EKVX NSCLC; 96.4% in the experiment with SN12C renal; 94.7% with UO-31 renal; 104% in the experiment with TK-10 renal; 104% with ACHN renal. For the same compound, the growth is 101% in the experiment on CAKI-1 renal; 95.8% in the experiment on A498 renal; 107% with CCRF-CEM leukemia; 105% in the experiment on MOLT-4 leukemia; 106% with SR leukemia; 99.9% with RPMI-8226 leukemia. Besides, the growth is 105% with OVCAR-8 ovarian; 94.8% in the experiment on OVCAR-5 ovarian; 111% in the experiment with OVCAR-4 ovarian; 104% in the experiment with SK-OV-3 ovarian; 95.6% in the experiment on IGROV1 ovarian; 111% in the experiment with OVCAR-3 ovarian. Moreover, the growth in the experiment on HS 578T breast is 107%; in the experiment on NCI/ADR-RES ovarian it was 111%.
For the compound `Cc1c2ccncc2c(C)c2c1c1cc(CO)ccc1n2C`, the growth was -7.55% (active) in the experiment on SK-MEL-2 melanoma; 1.54% (active) in the experiment with EKVX NSCLC; 6.64% (active) in the experiment on SN12C renal; 3.77% (active) in the experiment on UO-31 renal; -21.4% (active) in the experiment on TK-10 renal; 0.85% (active) in the experiment with ACHN renal. Further, the growth was 8.35% (active) with CAKI-1 renal; -81.7% (active) in the experiment on A498 renal; 8.76% (active) in the experiment on CCRF-CEM leukemia; 6.68% (active) in the experiment with MOLT-4 leukemia; -4.24% (active) in the experiment with SR leukemia; -17.1% (active) in the experiment on RPMI-8226 leukemia. Moreover, the growth in the experiment on OVCAR-8 ovarian is 6.79% (active); with OVCAR-5 ovarian it was -15.8% (active); with OVCAR-4 ovarian, -3.73% (active); in the experiment on SK-OV-3 ovarian, -2.65% (active); in the experiment on IGROV1 ovarian, -8.24% (active); with OVCAR-3 ovarian, -24.2% (active). The growth in the experiment with HS 578T breast is 24.3%; in the experiment with NCI/ADR-RES ovarian, 4.56% (active).
As for `Cc1ccc(S(=O)(=O)OCCCOS(=O)(=O)c2ccc(C)cc2)cc1`, the growth in the experiment on SK-MEL-2 melanoma is 101%; in the experiment on EKVX NSCLC, 99.7%; in the experiment with SN12C renal, 98.1%; in the experiment on UO-31 renal, 71.3%; in the experiment with TK-10 renal it was 109%; in the experiment on ACHN renal, 96%. The growth was 68.3% in the experiment on CAKI-1 renal; 106% in the experiment on A498 renal; 79.1% in the experiment with CCRF-CEM leukemia; 62.5% in the experiment with MOLT-4 leukemia; 82.4% with SR leukemia; 76.2% in the experiment on RPMI-8226 leukemia. The growth with OVCAR-8 ovarian is 90%; in the experiment on OVCAR-5 ovarian it was 125%; with OVCAR-4 ovarian, 100%; in the experiment with SK-OV-3 ovarian it was 115%; with IGROV1 ovarian, 76.1%; with OVCAR-3 ovarian, 107%. Besides, the growth with HS 578T breast was 99.8%; in the experiment with NCI/ADR-RES ovarian it was 116%.
Take `N#CC1=C(N)Oc2ccc3ccccc3c2C1c1ccc([N+](=O)[O-])cc1` (stereo not given): the growth in the experiment with SK-MEL-2 melanoma was 93.9%; in the experiment with EKVX NSCLC, 65.8%; in the experiment with SN12C renal, 90.4%; in the experiment with UO-31 renal, 51.1%; with TK-10 renal, 156%; in the experiment with ACHN renal, 76.8%. Besides, the growth is 52.8% with CAKI-1 renal; 84.8% with A498 renal; 63.7% in the experiment with CCRF-CEM leukemia; 68.6% in the experiment on MOLT-4 leukemia; 77.3% in the experiment with SR leukemia; 83% with RPMI-8226 leukemia. The growth is 85.7% in the experiment with OVCAR-8 ovarian; 108% in the experiment on OVCAR-5 ovarian; 69.3% in the experiment with OVCAR-4 ovarian; 83.4% in the experiment on SK-OV-3 ovarian; 50.6% in the experiment with IGROV1 ovarian; 79.4% with OVCAR-3 ovarian. Also, the values for the growth in the experiment with HS 578T breast and in the experiment on NCI/ADR-RES ovarian were 90.2% and 94.6%, respectively.
`COc1ccc(C(=S)N2CCN(c3ccc(Cl)cc3)CC2)cc1`: the growth was 97.7% with SK-MEL-2 melanoma; 130% with EKVX NSCLC; 85.4% in the experiment with SN12C renal; 81.9% in the experiment on UO-31 renal; 101% in the experiment with TK-10 renal; 94.8% with ACHN renal. Besides, the growth was 105% in the experiment on CAKI-1 renal; 107% in the experiment with A498 renal; 90.3% with CCRF-CEM leukemia; 76.8% with MOLT-4 leukemia; 90.5% in the experiment on SR leukemia; 94% in the experiment on RPMI-8226 leukemia. The growth in the experiment with OVCAR-8 ovarian is 98.2%; in the experiment with OVCAR-5 ovarian it was 93.8%; in the experiment with OVCAR-4 ovarian, 102%; in the experiment with SK-OV-3 ovarian, 98.5%; with IGROV1 ovarian, 109%; with OVCAR-3 ovarian, 114%. For the same compound, the growth was 105% with HS 578T breast and 97.6% in the experiment on NCI/ADR-RES ovarian.
